# A selection: hits, their analogues and other compounds. The true share with any hit is near 3.3%.
# LDHA inh – qHTS assay for inhibitors of human lactate dehydrogenase. AID 1347041, 2019. activity change, % (values are at about 110 or 230 µM). purified LDHA, NADH/diaphorase-resazurin fluorescence; stronger effect = lower value. hit rate 0.15% among 480,000. L-lactate dehydrogenase A chain (Homo sapiens), P00338; in the data active = activity change below about -30%; inconclusive = mostly about -25% to -30%
#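 Human LDH5 at 2 nM final in Tris HCl pH 7.4 with 0.06 mM NADH and 0.2 mM pyruvate, reacted 5 minutes at room temperature. Remaining NADH coupled via diaphorase/resazurin; resorufin fluorescence read at 0 and 20 minutes, normalized to enzyme-free and DMSO wells.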
# D3 ag – qHTS of D3 Dopamine Receptor Agonist: qHTS; max activation, %; D3R DiscoveRx beta-arrestin cells, luminescence, 90 min; AID 652048, 2013; D(3) dopamine receptor (Homo sapiens), P35462; hit rate 0.58% among 410,000; in the data active = max activation above about 30%
# Target sequence (P35462 whole entry, looked up): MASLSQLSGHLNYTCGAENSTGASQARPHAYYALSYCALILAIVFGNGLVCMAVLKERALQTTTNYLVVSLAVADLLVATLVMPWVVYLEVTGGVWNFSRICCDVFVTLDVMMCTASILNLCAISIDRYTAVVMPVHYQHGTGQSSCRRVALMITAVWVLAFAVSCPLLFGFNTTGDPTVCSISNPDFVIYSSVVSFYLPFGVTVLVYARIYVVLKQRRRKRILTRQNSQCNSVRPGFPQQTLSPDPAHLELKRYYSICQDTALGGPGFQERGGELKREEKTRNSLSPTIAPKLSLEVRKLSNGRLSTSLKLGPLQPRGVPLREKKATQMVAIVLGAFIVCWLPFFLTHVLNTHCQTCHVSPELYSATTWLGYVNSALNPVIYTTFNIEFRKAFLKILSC
#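 Agonist mode: compounds and dopamine controls were applied to plated cells for 90 min at 37 degrees C after an overnight attachment at 1500 cells/well. Luminescent read-out followed 30 - 60 minutes at room temperature with DiscoveRx detection reagent.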
# PI5P4Ka inh – qHTS for Inhibitors of phosphatidylinositol 5-phosphate 4-kinase (PI5P4K); max response, %; hit rate 1.2% among 330,000; PI5P4Kalpha enzyme, ADP-Glo luminescence, 60 min; stronger effect = lower value; Phosphatidylinositol 5-phosphate 4-kinase type-2 alpha (Homo sapiens), P48426; active = max response of -50% or lower; inconclusive = between -30% and -50%; inactive = -30% or higher; also: value at the top dose of about 77 µM
#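 Quantitative HTS of the MLSMR library against PI5P4Kalpha with substrate. ATP added last at 5 microM final; room temperature, 60 minutes. Remaining ATP depleted, ADP converted and read as luminescence.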
# DRD3 antagonist – qHTS of D3 Dopamine Receptor Antagonist: qHTS; D(3) dopamine receptor (Homo sapiens), P35462; D3R cells, DiscoveRx beta-arrestin luminescence, antagonist mode; stronger effect = lower value; max response, negative = inhibition, %; hit rate 2.5% among 360,000; in the data active = max response below about -50%; inconclusive = no clear call, values can overlap the other calls
#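 Cells plated overnight at 1500 cells/well, then exposed to library compounds with dopamine controls for 90 minutes at 37 degrees C. DiscoveRx reagent added for 30–60 minutes at room temperature; luminescence read, quantitative HTS format.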
# PI4K2A inh – qHTS for small molecular inhibitors of PI4K2A; Phosphatidylinositol 4-kinase type 2-alpha (Homo sapiens), Q9BTU6; purified PI4K2A, ADP-Glo luminescence, 1 h; stronger effect = lower value; activity change, negative = inhibition, % at 76.9 µM; hit rate 0.13% among 420,000; AID 1346378, 2018; in the data active = activity change below about -50%; inconclusive = mostly about -30% to -49%
#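 In this quantitative HTS, ADP production by PI4K2A was quantified luminescently after 1 h at ambient temperature; 100 microM adenosine served as plate-quality control.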
# ADP-Glo interf – qHTS for Inhibitors of PI5P4K: ADP-Glo counter assay; Potency, µM (highest dose often 76.9 µM), most hits filed as inhibitors; 1,100 tested, under 10 active; shares compounds with PI5P4Ka inh; ADP-Glo detection counter-screen, luciferase luminescence, no enzyme; AID 743285, 2014; active = well fitted curve in the direction sought with a large enough effect; inconclusive = small, poorly fitted or top-dose-only effect, or another doubt; inactive = no such curve, though single readings can be large or run the other way
# A number is an active result; 0 = inactive; ? = inconclusive; - = no result given.
SMILES,LDHA inh,D3 ag,PI5P4Ka inh,DRD3 antagonist,PI4K2A inh,ADP-Glo interf
O=c1[nH]c2cc3c(cc2cc1CN(Cc1ccccc1)Cc1nnnn1Cc1ccco1)OCCO3,0,0,-54,0,0,0
CCOc1ccc(N)c(SSc2cc(OCC)ccc2N)c1,0,0,?,0,0,-
Cc1ccc2c(c1)c(=O)c1ccccc1n2CCCC(=O)Nc1cc(Cl)ccc1C,0,0,-,-,0,-
Cc1cc(C)c2c(N)c(C(=O)Nc3c(C)n(C)n(-c4ccccc4)c3=O)sc2n1,0,0,0,0,0,0
Cc1nnc(-c2ccccc2)nc1N(C)C,0,0,-68,0,0,0
Cc1ccc(NC(=O)C(C)OC(=O)c2cc(=O)[nH]c3ccccc23)cc1S(=O)(=O)N1CCOCC1 (stereo not given),0,0,-61.1,0,0,0
COc1ccc(C(=O)CC(c2ccc(OC)cc2)S(=O)(=O)c2ccc(C)cc2)cc1 (stereo not given),0,-,-,-,-,-
CSCC(=O)N1CCCC(N2CCN(c3cccc(C(F)(F)F)c3)CC2)C1 (stereo not given),0,0,0,0,0,-
COC(C[C@@H]1O[C@@H]1[C@@H](O)[C@H](C)OCc1ccccc1)OC,0,0,0,0,0,-
CC(C)(C)c1ccc(C(C)(C)C)c2c1OC(c1ccccc1)O2,0,-,-,-,-,-
Cc1cc(NC(=O)CSc2sc3c(O)cc(=O)[nH]c3c2C#N)ccc1Br,0,0,-104,0,0,0
NC(=O)c1ccsc1NC(=O)COC(=O)c1cnccn1,0,0,-63,0,0,0
COc1ccc2nc(-c3ccccc3)[nH]c(=O)c2c1,0,0,0,0,0,-
Cc1ccc(CNc2ncnc3ccc(-c4ccc(CO)o4)cc23)o1,0,-,-,-,0,0
COc1ccc(C(=O)/C(C#N)=C\c2ccc(Cl)cc2)cc1,0,-,-,-,-,-
CCN(Cc1ccco1)C(=O)c1cc2ccc(C(C)C)cc2[nH]1,0,-,-,-,-,-
CCNC(=S)NS(=O)(=O)c1ccc(Cl)cc1,0,0,0,0,0,-
O=C(Nc1ccccc1SC(=O)c1ccccc1)c1ccccc1,0,0,?,0,0,-
Cn1cnc2c1c(=O)n(CCCn1nnc(-c3cccc(Cl)c3)n1)c(=O)n2C,0,-,-,-,-,-
COc1ccc(OC)c(-c2csc(NC(=O)Cc3ccccc3F)n2)c1,0,0,0,0,0,-
CCCCNc1c(-c2ccc(-c3ccc(C(C)=O)cc3)c(OC)c2)nc2cc(C)ccn12,0,0,0,0,0,-
COc1ccc(-c2sc3cc4c(cc3c2C#Cc2cncn2C)OCO4)cc1,0,0,0,0,0,-
CC(C)Cn1cnc2c1c(=O)n(CC(=O)NCc1ccccc1)c(=O)n2CC(C)C,0,-,-,-,-,-
Cc1ccc(C)c(CN2CCC(CNC(=O)Nc3ccc(C)c(C)c3)CC2)c1,0,0,0,?,0,-
c1ccc(C2=NCCCO2)cc1,0,0,0,0,0,-
SMILES,LDHA inh,D3 ag,PI5P4Ka inh,DRD3 antagonist,PI4K2A inh,ADP-Glo interf
O=C(Nc1ccccn1)c1sc2cc([N+](=O)[O-])ccc2c1Cl,0,0,-52,0,0,0
Cc1nc2c(nnn2Cc2ccccc2)c(=O)[nH]1,0,0,-88,0,0,0
CCS(=O)(=O)Nc1ccc(-c2nc3cccnc3s2)cc1,0,0,-59.5,0,0,0
CCOc1ccc(NS(=O)(=O)c2ccc(OCC(=O)NCc3ccc4c(c3)OCO4)c(C)c2)cc1,0,-,-,-,-,-
Cc1cc(NC(=O)c2sc(Nc3ccc(F)cc3)nc2N)no1,0,0,-54,0,0,0
COc1ccc(C2Nc3ccccc3C(=O)N2Cc2cccnc2)cc1COc1ccc(NC(C)=O)cc1 (stereo not given),0,-,-,-,-,-
CCn1cc(/C=C(\NC(=O)c2cc(OC)c(OC)c(OC)c2)C(=O)NCCO)c2ccccc21,0,-,-,-,-,-
CCOc1ccc(OCc2ccc(C(=O)N3CCOCC3)cc2)cc1,0,0,-54,0,0,0
